In ChEMBL document CHEMBL3433997, “St. Jude Leishmania screening dataset” (2016):

Key:
Assay type in all cases: functional
[1] = target: Solute carrier family 2, facilitated glucose transporter member 1 (Homo sapiens) (UniProt P11166); assay: ST_JUDE_LEISH: Cytotoxicity at 2uM final concentration against transgenic Leishmania Mexicana promastigotes LmGLUT1 that are glucose transport deficient and complemented with the human glucose transporter GLUT1. Activity is measured by DNA content using SYBR green in vitro
[2] = target: Hexose transporter 1 (Plasmodium falciparum) (UniProt O97467); assay: ST_JUDE_LEISH: Cytotoxicity at 2uM final concentration against transgenic Leishmania Mexicana promastigotes LmPfHT that are glucose transport deficient and complemented with the Plasmodium falciparum hexose transporter. Activity is measured by DNA content using SYBR green in vitro
[3] = target: Glucose transporter (Leishmania mexicana) (UniProt O61059); assay: ST_JUDE_LEISH: Cytotoxicity at 2uM final concentration against transgenic Leishmania Mexicana promastigotes LmGT2 that are glucose transport deficient and complemented with the L. Mexicana glucose transporter 2. Activity is measured by DNA content using SYBR green in vitro

Chain of Solute carrier family 2, facilitated glucose transporter member 1 (Homo sapiens) (P11166 whole entry): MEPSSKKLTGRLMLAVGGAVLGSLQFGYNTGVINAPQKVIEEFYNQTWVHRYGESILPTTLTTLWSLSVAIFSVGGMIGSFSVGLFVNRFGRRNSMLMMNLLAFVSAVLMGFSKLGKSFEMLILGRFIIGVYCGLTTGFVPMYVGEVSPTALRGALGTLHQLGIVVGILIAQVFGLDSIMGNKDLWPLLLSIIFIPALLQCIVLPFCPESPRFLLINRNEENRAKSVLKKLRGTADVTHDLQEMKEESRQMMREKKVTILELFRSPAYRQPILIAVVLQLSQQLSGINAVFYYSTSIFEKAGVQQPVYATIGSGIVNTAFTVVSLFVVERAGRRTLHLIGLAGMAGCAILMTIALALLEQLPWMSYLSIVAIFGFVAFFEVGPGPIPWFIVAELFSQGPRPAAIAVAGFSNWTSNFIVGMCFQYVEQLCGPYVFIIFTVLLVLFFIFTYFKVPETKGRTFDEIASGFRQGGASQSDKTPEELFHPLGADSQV

Compound	inhibition [1]	inhibition [2]	inhibition [3]
CCCc1cccc(OC)c1OCCCON1C(N)=NC(N)=NC1(C)C	-2.03%	-0.29%	0.81%
O=C(Nc1ccc(-c2ccc(-c3nc4ccccc4[nH]3)s2)cc1)Nc1ccsc1	0.72%	-0.46%	4.17%
O=C(Nc1cccc(-c2nn3ccccc3c2-c2ccnc(Nc3ccc(C(=O)N4CCOCC4)cc3)n2)c1)c1c(F)cccc1F	23.1%	7.72%	2.78%
CCn1c(-c2nonc2N)nc2c(-c3cccc(NC(=O)Nc4cccc(C#N)c4)c3)ncc(OCCCN)c21	4.72%	2.23%	2.66%
CN(CCON1C(=N)N=C(N)NC1(C)C)c1ccccc1	-0.49%	0.33%	0.35%
Cc1cccc2nc(-c3ccc(-c4ccc(CN5CCN(CCO)CC5)cc4)s3)[nH]c12	10.6%	8.8%	7.69%
CC(C)CCNC(=O)C1Cc2c([nH]c3cc(Cl)ccc23)C2(CCN(CCc3ccccc3)CC2)N1 (centres undefined)	1.75%	2.24%	0.76%
COCCNCc1cccc(-c2ccc3nccc(Nc4cc(O)ccc4C)c3c2)c1	3.68%	4.21%	4.38%
CC(=O)Nc1ccc(C(=O)Nc2ccc(-c3cccc(-c4nc5cc(F)ccc5[nH]4)c3)cc2)cn1	0.13%	1.66%	-4.38%
Cc1ccccc1C1CCN(C2CCC(NC(=O)/C=C/c3cccc(Cl)c3)CC2)CC1 (centres undefined)	-2.09%	-2.1%	-3.2%
CN1CCC(N2CCN(Cc3cccc(-c4ccc(-c5nc6cc(C(F)(F)F)ccc6[nH]5)cc4)c3)CC2)CC1	2.62%	3.31%	2.07%
Cc1nccn1CCNC(=O)CN1CCC2(CCC1=O)CC(=O)c1ccccc1O2 (centres undefined)	8.32%	7.32%	7.28%
COc1cc(CN2CCC(CO)(Cc3cccc(C(F)(F)F)c3)CC2)c(Cl)cc1O	0.06%	-1.69%	-0.81%
COc1cc(OC)cc(-c2nnc(Sc3ccc(C#N)c([N+](=O)[O-])c3)n2C)c1	9.51%	6.92%	5.47%
Nc1ncc(-c2cccc(OCc3ccccc3)c2)cc1-c1nnc2ccc(Cl)nn12	1.7%	1.29%	2.15%
Fc1cc(Cl)ccc1Nc1ccnc2cc(I)ccc12	2.92%	5.41%	3.25%
Cc1cc(Nc2ccc(O)cc2)nc2cccc(O)c12	2.06%	0.79%	3.84%
COc1ccc(-c2cccc(NC(=O)c3cccc(C#N)c3)c2)cc1CN1CCCN(C)CC1	1.45%	1.13%	5.93%
COc1cccc(CNC(=O)[C@@H]2CN(C(=O)c3ccccc3)CCN2)c1	-0.92%	0.03%	0.71%
N#Cc1cncc(-c2nc3c(N4CCC(N5CCCC5)CC4)cccc3n2CCNCc2ccccc2)c1	0.91%	0.8%	3.98%
O=C(Nc1ccc(-c2nc3ccccc3[nH]2)cc1)c1ccc(-c2cccc([N+](=O)[O-])c2)o1	-1.84%	-0.42%	-3.21%
CC(C)CCN1C(=O)C(NC(=O)Oc2ccccc2)C(=O)N(CC23CC4CC(CC(C4)C2)C3)c2ccccc21 (centres undefined)	-1.21%	-2.53%	-2.02%
CC(C)c1ccc(NC(=O)NCC2CCCN(CCCCCNC(=O)/C=C/c3ccc(Cl)c(Cl)c3)C2)cc1 (centres undefined)	2.73%	1.74%	2.62%
CC(C)Cc1cn(-c2nc(-c3nc4ccccc4[nH]3)cs2)c2cc(Cl)ccc12	6.36%	6.84%	7.38%
Cc1ccc(C(=O)Nc2ccc(Nc3ccnc4cc(-c5nccs5)ccc34)cc2O)cc1	6.24%	3.22%	1.89%
CC12CCC(=O)N1C(C(=O)Nc1cccc(C(=O)Nc3cccc(C(F)(F)F)c3)c1)CS2 (centres undefined)	5.52%	6.47%	6.41%
CC(C)COc1ccc(Cl)cc1Cc1nc(-c2nc3ccc(CN4CCCC4)cc3[nH]2)co1	2.58%	3.58%	3.07%

Compound	inhibition [1]	inhibition [2]	inhibition [3]
Cc1cccc(-c2cccc3c(NC(=O)N4CCc5cc6nccc(N7CCN8CCC[C@H]8C7)c6cc54)cccc23)n1	0.18%	0.95%	1.48%
O=S(=O)(NC1CCN(c2ccnc3cc(Cl)ccc23)C1)c1ccc(C(F)(F)F)cc1 (centres undefined)	1.91%	1.67%	0.45%
CN1CCC(c2csc3ccc(NC(=O)Nc4ccc(-c5ccncc5)c5ccccc45)cc23)CC1	-0.99%	0.65%	2.4%
Clc1cc(Cl)c2cc(CNCCCNc3ccc4ccccc4n3)[nH]c2c1	0.53%	0.95%	1%
CCNc1cc(C(=O)N[C@@H](Cc2ccccc2)[C@H](O)CNC2(CCC(C)C)CC2)cc(N2CCCCS2(=O)=O)c1	-1.85%	-0.04%	-0.78%
CCCCc1ccccc1NS(=O)(=O)c1ccc(OC)c(N2CCNCC2)c1	-0.96%	-3.65%	-2.27%
CCCCCN1CCN(Cc2cccc(NC(=O)c3ccc(Cl)c(Cl)c3)c2)CC1	1.39%	1.08%	1.32%
CCCCn1c(Sc2ccc(C#N)c([N+](=O)[O-])c2)nnc1-c1ccc(OC)cc1	3.24%	2.64%	0.78%
N[C@@H](Cc1cc(I)c(Oc2ccc(O)c(C(=O)O)c2)c(I)c1)C(=O)O	3.18%	3.91%	3.61%
Cc1cc(NCC2CCN(CC3CCCCC3)C2)nc(Nc2ccc(Br)cc2)n1 (centres undefined)	8.49%	7.88%	3.47%
O=C(Nc1ccc(CN2CCN(S(=O)(=O)c3cccc(Cl)c3)CC2)cc1)c1cccs1	3.93%	2.08%	1.17%
FC(F)(F)c1ccc2c(C=Cc3ccncc3)c[nH]c2c1	3.67%	3.37%	4.76%
Cc1cc(C)c(O)c(-c2cc(C(=O)Nc3ccc(S(=O)(=O)N4CC(C)OC(C)C4)cc3)[nH]n2)c1 (centres undefined)	3.1%	1.95%	0.01%
O=C(N[C@@H](Cc1ccccc1)[C@H](O)CNC1CCCc2ccccc21)c1cc(C2CCCC2)cc(N2CCCC2=O)c1 (some centres undefined)	-0.02%	0.77%	-0.94%
O=C(Nc1nc2cc(S(=O)(=O)NCCc3cccc(F)c3)ccc2n1CCCn1ccnc1)c1ccc(Cl)cc1	1.22%	0.32%	4.97%
CC(C)C[C@@H](/C=N/N1CCOC1=O)NC(=O)[C@H](CC(C)C)NC(=O)c1ccc(OCCN2CCOCC2)cc1	1.39%	6.46%	3.93%
O=C(/C=C/c1cccc2ccccc12)NCCCCCN1CCC(c2c[nH]c3ccccc23)CC1	0.55%	1.35%	2.9%
Cn1c(NC(=O)c2ccc(CNC(=O)c3ccc(O)c(-c4ccc(Cl)c(Cl)c4)c3)cc2)nc2ccccc21	4.29%	3.37%	3.29%
FC(F)(F)c1ccc2[nH]c(-c3cccc(-c4ccc(CNCc5cnn(-c6ccccc6)n5)cc4)c3)nc2c1	-0.1%	0.61%	2.19%
c1ccc(-c2nc3ccccc3[nH]2)c(Nc2ccnc3cc(-c4nccs4)ccc23)c1	4.76%	0.91%	0.58%
Clc1ccc(CNc2ccnc(NCc3cccnc3N3CCCC3)n2)c(Cl)c1	12.9%	7.88%	3.44%
Cc1ccc(Cc2c(N)nc3nc(N)nc(N)c3c2C)cc1	4.96%	8.67%	6.55%
CCSc1nnc(C2CCCN(CC(=O)Nc3cc(C(F)(F)F)ccc3Cl)C2)n1CC (centres undefined)	8.8%	8.79%	8.67%
O=C(Nc1ccc(Cl)c(Cl)c1)Nc1ccc2nccc(N3CCN(Cc4ccccc4)CC3)c2c1	3.7%	0.94%	3.64%
COc1c(C2CCN(CCCCNC(=O)c3oc(-c4ccc(Cl)cc4)cc3CO)CC2)ccc2c1CCCC2	1.58%	1.81%	3.08%
CN(C)c1ccc(-c2csc(C(=O)NC3CCN(Cc4ccc(C(C)(C)C)cc4)C3)c2)cc1 (centres undefined)	5.6%	5.58%	5.56%
